{
  "source": "PubChem BioAssay (EPA / NIEHS)",
  "key": {"[1]": {"tested_on": "Sodium/Iodide Symporter (NIS), SLC5A5 (gene 6528)", "test": "CPHEA_Stoker_NIS_Inhibition_RAIU: CPHEA's Radioactive Iodide Uptake (RAIU) Assay for Sodium/Iodide Symporter (NIS) Inhibition, Stoker and Laws Labs (AID 2283841; active means hit-call score of the fitted dose curve at least 0.9, where 1 is the maximum)", "in_short": "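Iodide uptake through human NIS is measured in an engineered HEK293T line. Cells take up 125I (329pM final) for 2 hours at room temperature alongside chemicals at 0.001–100uM. Retained radioactivity is counted, and the signal is expressed against DMSO controls.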"}, "[2]": {"test": "CEETOX_H295R_11DCORT: CeeTox H295R High-throughput Steroidogenesis Assay for 11-Deoxycortisol (11DCORT) (AID 2283432)", "conditions": "actives raise or lower the signal", "in_short": "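Adrenal carcinoma line H295R, run per OECD 456 with minor changes, was forskolin-stimulated (10 uM, 48 h) before a 48 h chemical exposure at 0.1% DMSO. Secreted 11-deoxycortisol was quantified by HPLC-MS/MS.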"}, "[3]": {"test": "CEETOX_H295R_CORTIC: CeeTox H295R High-throughput Steroidogenesis Assay for Corticosterone (CORTIC) (AID 2283437);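 further: corticosterone secreted into medium quantified by mass spectrometry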", "conditions": "actives raise or lower the signal", "in_short": "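48 h forskolin (10 uM) prestim, then 48 h chemical exposure, final DMSO 0.1%. Readout: corticosterone in medium by LC-MS/MS after MTBE extraction. Gain/loss fit vs DMSO; MTT viability in same wells.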"}, "[4]": {"test": "CEETOX_H295R_CORTISOL: CeeTox H295R High-throughput Steroidogenesis Assay for Cortisol (AID 2283438)", "conditions": "actives raise or lower the signal", "in_short": "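Cortisol synthesis by H295R cells is measured 48 h after chemical dosing, following a 48 h stimulation with 10 uM forskolin. Hormone is extracted and quantified by HPLC-MS/MS, and activity is fitted bidirectionally against the DMSO control.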"}, "[5]": {"test": "CEETOX_H295R_DOC: CeeTox H295R High-throughput Steroidogenesis Assay for DOC (AID 2283439)", "conditions": "actives raise or lower the signal", "in_short": "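Steps: seed H295R, adhere overnight; 10 uM forskolin 48 h; replace with chemical medium (0.1% DMSO) 48 h; collect medium, MTBE extraction, HPLC-MS/MS for DOC. Viability then checked by MTT; cytotoxic chemicals diluted until viability ≥70%.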"}, "[6]": {"test": "CCTE_Shafer_MEA_dev_firing_rate_mean: CCTE's Neural Network Formation Assay for Mean Firing Rate, Shafer Lab (AID 2284031)", "in_short": "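Steps: seed rat cortical cells (1.5 x 10^5/well) with laminin on PEI-coated MEA; dose day 0; record DIV 5/7/9/12, full media and compound exchange after DIV 5 and 9 recordings; compute well-mean firing rate AUC.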"}, "[7]": {"test": "CCTE_Shafer_MEA_dev_per_burst_spike_percent: CCTE's Neural Network Formation Assay for Percent of Spikes in a Burst, Shafer Lab (AID 2284032)", "in_short": "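Value is trapezoidal AUC over recordings on days 5, 7, 9 and 12 of the well-mean fraction of spikes falling in single-electrode bursts; rat cortical cultures exposed continuously from plating, treatment renewed DIV 5 and 9, fitted downward against DMSO.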"}, "[8]": {"test": "CCTE_Shafer_MEA_dev_active_electrodes_number: CCTE's Neural Network Formation Assay for Number of Active Electrodes, Shafer Lab (AID 2284040; active means hit-call score of the fitted dose curve at least 0.9, where 1 is the maximum)", "in_short": "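Counts electrodes per well firing at least 5 spikes/min, recorded on days 5, 7, 9 and 12 in rat cortical cultures dosed continuously from plating (treatment refreshed DIV 5, 9). Value is the area under the curve over recordings, fitted downward relative to DMSO.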"}, "[9]": {"test": "CCTE_Shafer_MEA_dev_burst_rate: CCTE's Neural Network Formation Assay for Burst Rate, Shafer Lab (AID 2284042)", "in_short": "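Cells plated, treated day 0; recorded DIV 5, 7, 9, 12; fed and re-treated DIV 5, 9. Endpoint: bursts per recording time, active-electrode well mean, trapezoidal AUC, fitted in decreasing direction against DMSO baseline.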"}, "[10]": {"test": "CCTE_Shafer_MEA_dev_per_burst_interspike_interval: CCTE's Neural Network Formation Assay for Burst Interspike Interval, Shafer Lab (AID 2284044)", "in_short": "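Rat cortical primary cultures, 16 electrodes/well; compound from plating, renewed with full media change DIV 5 and 9. Spikes via adaptive detector; per-burst ISI well-mean over active bursting electrodes; AUC of DIV 5/7/9/12 recordings; loss-direction fit vs DMSO.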"}, "[11]": {"test": "CCTE_Shafer_MEA_dev_burst_duration_mean: CCTE's Neural Network Formation Assay for Mean Burst Duration, Shafer Lab (AID 2284045)", "in_short": "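Rat cortical cultures, 1.5 x 10^5 cells/well with laminin drop; continuous dosing days 0–12, media plus treatment refreshed DIV 5, 9. AxIS adaptive spike detection; mean single-electrode burst duration, AUC over four recordings, negative direction vs DMSO.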"}, "[12]": {"test": "CCTE_Shafer_MEA_dev_interburst_interval_mean: CCTE's Neural Network Formation Assay for Mean Interburst Interval, Shafer Lab (AID 2284046)", "in_short": "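Developing rat cortical networks on 48-well MEAs receive compound from the day of plating. Burst intervals from each active electrode are averaged per well, and AUC over the recording days is fitted in the negative direction against DMSO.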"}, "[13]": {"test": "CCTE_Shafer_MEA_dev_inter_network_spike_interval_mean: CCTE's Neural Network Formation Assay for Mean Inter-network Spike Interval, Shafer Lab (AID 2284047)", "in_short": "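Rat cortical cultures, 1.5 x 10^5 cells/well on 48-well MEA plates; continuous exposure days 0–12, medium and compound refreshed DIV 5, 9. Mean time between consecutive network-spike peaks; AUC across DIV 5/7/9/12; DMSO baseline, negative fitting direction.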"}, "[14]": {"test": "CCTE_Shafer_MEA_dev_network_spike_number: CCTE's Neural Network Formation Assay for Number of Network Spikes, Shafer Lab (AID 2284048)", "in_short": "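Rat cortical primary cultures on 48-well MEA (16 electrodes/well); continuous exposure DIV 0–12, full medium and treatment exchange DIV 5, 9. Readout: network spike count, AxIS adaptive detection, recordings DIV 5/7/9/12 collapsed to AUC; loss-of-signal fit, DMSO baseline.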"}, "[15]": {"test": "CCTE_Shafer_MEA_dev_network_spike_peak: CCTE's Neural Network Formation Assay for Mean Number of Electrodes in Network Spike, Shafer Lab (AID 2284049)", "in_short": "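Network-spike peak electrode count from recordings on days 5, 7, 9 and 12 was combined as trapezoidal area under the curve. Rat cortical cultures were treated continuously from plating, with compound renewed at each feed (DIV 5, 9); fits versus DMSO.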"}, "[16]": {"target": "Agonist Androgen Response Element (ARE), AR (gene 367) (UniProt P10275)", "sequence (P10275 whole entry, looked up)": "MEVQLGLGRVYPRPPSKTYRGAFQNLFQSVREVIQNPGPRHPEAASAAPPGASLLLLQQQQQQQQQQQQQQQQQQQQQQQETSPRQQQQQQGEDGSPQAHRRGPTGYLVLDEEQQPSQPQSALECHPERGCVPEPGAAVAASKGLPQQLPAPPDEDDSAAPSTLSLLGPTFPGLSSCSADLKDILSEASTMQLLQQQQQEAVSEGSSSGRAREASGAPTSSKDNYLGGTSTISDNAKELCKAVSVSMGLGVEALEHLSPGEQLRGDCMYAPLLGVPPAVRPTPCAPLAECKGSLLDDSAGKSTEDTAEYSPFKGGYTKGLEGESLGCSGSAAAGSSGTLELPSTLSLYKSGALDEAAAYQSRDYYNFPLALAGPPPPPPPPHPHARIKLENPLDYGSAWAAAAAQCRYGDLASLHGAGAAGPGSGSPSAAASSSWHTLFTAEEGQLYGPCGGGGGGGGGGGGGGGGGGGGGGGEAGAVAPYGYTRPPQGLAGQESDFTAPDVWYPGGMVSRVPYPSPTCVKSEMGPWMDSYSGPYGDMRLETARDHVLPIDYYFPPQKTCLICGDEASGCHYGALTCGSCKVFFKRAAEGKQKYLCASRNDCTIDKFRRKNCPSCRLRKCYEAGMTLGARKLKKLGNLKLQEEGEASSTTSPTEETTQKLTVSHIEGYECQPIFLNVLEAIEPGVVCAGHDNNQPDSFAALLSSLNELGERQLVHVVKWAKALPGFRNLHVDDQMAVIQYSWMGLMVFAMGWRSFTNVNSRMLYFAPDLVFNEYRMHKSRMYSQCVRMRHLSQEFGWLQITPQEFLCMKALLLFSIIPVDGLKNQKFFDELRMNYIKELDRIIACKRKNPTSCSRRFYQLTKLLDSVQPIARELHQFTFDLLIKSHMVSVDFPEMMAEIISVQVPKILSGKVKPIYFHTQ", "test": "OT_AR_ARELUC_AG_1440: Odyssey Thera (OT) 24-hour CHO-K1 Luciferase Assay for Agonist Androgen Response Element (ARE) (AID 2283379; active means hit-call score of the fitted dose curve at least 0.9, where 1 is the maximum)", "in_short": "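Gain-of-signal reporter endpoint: cells (CHO-K1, hamster) are treated 24 h, luciferin/ATP reagent added, and luminescence compared with DMSO baseline.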"}, "[17]": {"target": "AR (gene 367) (UniProt P10275)", "sequence (P10275 whole entry, looked up)": "as above", "test": "ACEA_AR_antagonist_80hr: ACEA Biosciences xCELLigence Real-Time Cell Analysis on Androgen Receptor Antagonism for Proliferation (AID 2283787; active means hit-call score of the fitted dose curve at least 0.9, where 1 is the maximum;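 further: 22Rv1 human prostate cancer cells with growth followed by electrical impedance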)", "in_short": "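Measures real-time proliferation of 22Rv1 prostate cancer cells by electrode impedance at 80 hours after dosing. Test articles ran at eight concentrations (1:4 steps, top 100 uM final) in biological duplicate.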"}, "[18]": {"target": "Nucleoli Translocation, AR (gene 367) (UniProt P10275)", "sequence (P10275 whole entry, looked up, the tested form may be a part)": "as the sequence (P10275 whole entry, looked up) above", "test": "UPITT_HCI_U2OS_AR_TIF2_Nucleoli_Agonist: University of Pittsburgh U2OS Androgen Receptor-Transcriptional Intermediary Factor 2 (AR-TIF2) Agonism High Content Imaging Assay for Nucleoli Translocation (AID 2283998; active means hit-call score of the fitted dose curve at least 0.9, where 1 is the maximum)", "in_short": "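Cells express human AR fused to red fluorescent protein and TIF2 fused to GFP. Red fluorescence in the nucleolar region was quantified by high-content imaging and fitted as gain-of-signal against a DMSO baseline. Compounds were tested at 0.195 to 50 uM final (0.5% DMSO).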"}, "[19]": {"target": "Ratio of Nucleoli Translocation and Cytoplasm, AR (gene 367) (UniProt P10275)", "sequence (P10275 whole entry, looked up)": "as above", "test": "UPITT_HCI_U2OS_AR_TIF2_Nucleoli_Cytoplasm_Ratio_Antagonist: University of Pittsburgh U2OS Androgen Receptor-Transcriptional Intermediary Factor 2 (AR-TIF2) Antagonism High Content Imaging Assay for Ratio of Nucleoli Translocation and Cytoplasm (AID 2283999; active means hit-call score of the fitted dose curve at least 0.9, where 1 is the maximum)", "in_short": "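Compounds were added to U2OS cells carrying red-fluorescent AR and green-fluorescent TIF2, first at 20 uM, with hits confirmed in triplicate and titrated from 0.195 to 50 uM. Nucleolar versus cytoplasmic AR-RFP fluorescence was then quantified by imaging, with analysis relative to DHT.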"}, "[20]": {"target": "Ratio of Nucleoli Translocation and Cytoplasm, AR (gene 367) (UniProt P10275)", "test": "UPITT_HCI_U2OS_AR_TIF2_Nucleoli_Cytoplasm_Ratio_Agonist: University of Pittsburgh U2OS Androgen Receptor-Transcriptional Intermediary Factor 2 (AR-TIF2) Agonism High Content Imaging Assay for Ratio of Nucleoli Translocation and Cytoplasm (AID 2284000; active means hit-call score of the fitted dose curve at least 0.9, where 1 is the maximum;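 further: hits raise the red nucleolar to cytoplasm ratio above vehicle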)", "in_short": "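Human osteosarcoma U2OS line, AR-RFP plus TIF2-GFP; compounds 0.195–50 uM final, 0.5% DMSO. Readout: nucleolar/cytoplasmic RFP ratio by HCI, positive direction vs DMSO baseline.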"}},
  "note": "Inconclusive results are not listed. Active and inactive are the calls of the source. How the source made its calls, unless noted: active means hit-call score of the fitted dose curve at least 0.9, where 1 is the maximum; inactive means score below 0.9.",
  "data": [
    {"smiles": "F[B-](F)(F)F", "values": [
      {"measurement": "AC50", "setting": "[1]", "result": "820 nM (active)"}
    ]},
    {"smiles": "CCO[Si](CCCN)(OCC)OCC", "values": [
      {"measurement": "outcome", "setting": "[2]", "result": "inactive"},
      {"measurement": "outcome", "setting": "[3]", "result": "inactive"},
      {"measurement": "outcome", "setting": "[4]", "result": "inactive"},
      {"measurement": "outcome", "setting": "[5]", "result": "inactive"}
    ]},
    {"smiles": "c1ccc(CNc2ncnc3nc[nH]c23)cc1", "values": [
      {"measurement": "outcome", "setting": "[2]", "result": "inactive"},
      {"measurement": "outcome", "setting": "[3]", "result": "inactive"},
      {"measurement": "outcome", "setting": "[4]", "result": "inactive"},
      {"measurement": "outcome", "setting": "[5]", "result": "inactive"}
    ]},
    {"smiles": "NC(N)=Nc1nc(CSCCC(N)=NS(N)(=O)=O)cs1", "values": [
      {"measurement": "outcome", "setting": "[6]", "result": "inactive"},
      {"measurement": "outcome", "setting": "[7]", "result": "inactive"},
      {"measurement": "outcome", "setting": "[8]", "result": "inactive"},
      {"measurement": "outcome", "setting": "[9]", "result": "inactive"},
      {"measurement": "outcome", "setting": "[10]", "result": "inactive"},
      {"measurement": "outcome", "setting": "[11]", "result": "inactive"},
      {"measurement": "outcome", "setting": "[12]", "result": "inactive"},
      {"measurement": "outcome", "setting": "[13]", "result": "inactive"},
      {"measurement": "outcome", "setting": "[14]", "result": "inactive"},
      {"measurement": "outcome", "setting": "[15]", "result": "inactive"}
    ]},
    {"smiles": "CO[Si](CCCNCCN)(OC)OC", "values": [
      {"measurement": "outcome", "setting": "[16]", "result": "inactive"},
      {"measurement": "outcome", "setting": "[17]", "result": "inactive"},
      {"measurement": "outcome", "setting": "[18]", "result": "inactive"},
      {"measurement": "outcome", "setting": "[19]", "result": "inactive"},
      {"measurement": "outcome", "setting": "[20]", "result": "inactive"}
    ]},
    {"smiles": "O=C(c1ccccc1)c1ccccc1O", "values": [
      {"measurement": "outcome", "setting": "[16]", "result": "inactive"},
      {"measurement": "outcome", "setting": "[17]", "result": "inactive"},
      {"measurement": "outcome", "setting": "[18]", "result": "inactive"},
      {"measurement": "outcome", "setting": "[19]", "result": "inactive"},
      {"measurement": "outcome", "setting": "[20]", "result": "inactive"}
    ]},
    {"smiles": "OC(C(F)(F)F)(C(F)(F)F)C(O)(C(F)(F)F)C(F)(F)F", "values": [
      {"measurement": "outcome", "setting": "[1]", "result": "inactive"}
    ]}
  ]
}
